SMILES strings stand for the structures. This is one part of the list. Values without a mark were called inactive. Active and inactive are the calls of the source. Cut-off read from the data, not from the text of the source: active = IC50 below about 20 µM; inactive = the rest.

This assay is described as follows: blockers of mitochondrial swelling via MPTP – biochemical, absorbance, uHTS hits, dose response (AID 651561). The conditions noted are these: isolated mitochondria swelling.
For the compound `COc1ccc(C2NCc3ccc4c(c3-n3cccc32)OCO4)cc1OC` (stereo not drawn), the IC50 (usually the concentration that inhibits the measured activity by half) is 26.9 µM. Consider `O=Cc1cn(Cc2ccc(F)cc2Cl)c2ccccc12`, for which the IC50 was 32.3 µM. With `CC(Cc1ccccc1)NCCC(c1ccccc1)c1ccccc1` (stereo not drawn), the IC50 is 4.21 µM (active).

Values taken from PubChem BioAssay AID651561 (Sanford-Burnham Center for Chemical Genomics, 2012).
